According to PubChem BioAssay (NCATS):
Records with an inconclusive call do not appear. Entries that show only a call come without a potency. The source made the active and inactive calls. Unless noted, calls follow the shape of the full dose curve.

Tests used:
[1] = qHTS for Inhibitors of the Functional Ribonucleoprotein Complex (vRNP) of Lassa (LASV) Arenavirus: LASV Primary Screen - GLuc reporter signal (AID 1347082; calls by dose curve; tested in HEK293 reporter line; also: series mostly up to about 57 µM; nearly all actives have a fitted effect of over 60% in size)
[2] = qHTS for Inhibitors of the Functional Ribonucleoprotein Complex (vRNP) of Lassa (LASV) Arenavirus: Viability assay - alamar blue signal for LASV Primary Screen (AID 1347083; calls by dose curve; tested in HEK293 reporter line; also: nearly all actives have a fitted effect of over 80% in size; also: potency is read from the fitted curve at half-maximal effect)
[3] = qHTS for Inhibitors of the Functional Ribonucleoprotein Complex (vRNP) of Lymphocytic Choriomeningitis Arenaviruses (LCMV): Viability assay - alamar blue signal for LCMV Primary Screen (AID 1347085; calls by dose curve; tested in HEK293 reporter line; also: nearly all actives have a fitted effect of over 80% in size; also: potency is read from the fitted curve at half-maximal effect)
[4] = target: Nucleoprotein (Lymphocytic choriomeningitis virus (strain Armstrong)) (UniProt P09992); test: qHTS for Inhibitors of the Functional Ribonucleoprotein Complex (vRNP) of Lymphocytic Choriomeningitis Arenaviruses (LCMV): LCMV Primary Screen - GLuc reporter signal (AID 1347086); also: nearly all actives have a fitted effect of over 70% in size; also: potency is read from the fitted curve at half-maximal effect
Nucleoprotein (Lymphocytic choriomeningitis virus (strain Armstrong)), sequence (P09992 whole entry, looked up): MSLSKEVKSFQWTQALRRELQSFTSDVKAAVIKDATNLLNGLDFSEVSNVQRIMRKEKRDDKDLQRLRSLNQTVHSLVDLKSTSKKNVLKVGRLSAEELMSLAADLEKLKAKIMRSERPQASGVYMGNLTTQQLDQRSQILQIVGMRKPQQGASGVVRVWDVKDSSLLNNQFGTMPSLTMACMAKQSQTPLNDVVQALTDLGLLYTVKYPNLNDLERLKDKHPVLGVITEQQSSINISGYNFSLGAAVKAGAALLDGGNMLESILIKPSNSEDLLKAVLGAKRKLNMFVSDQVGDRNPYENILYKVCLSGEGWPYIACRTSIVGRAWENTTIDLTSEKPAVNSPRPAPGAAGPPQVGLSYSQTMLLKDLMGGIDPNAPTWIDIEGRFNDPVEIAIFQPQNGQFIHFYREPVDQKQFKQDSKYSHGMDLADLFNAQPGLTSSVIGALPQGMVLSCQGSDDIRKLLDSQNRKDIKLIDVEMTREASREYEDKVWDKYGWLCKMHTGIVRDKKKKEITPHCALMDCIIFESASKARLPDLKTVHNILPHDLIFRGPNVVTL

Compound	Potency [1]	Potency [2]	Potency [3]	Potency [4]
NS(=O)(=O)c1cc(C2(O)NC(=O)c3ccccc32)ccc1Cl (stereo unspecified)	inactive	inactive	inactive	inactive
O=C(/C=C/c1ccccc1)OCc1ccccc1	inactive	inactive	inactive	inactive
Cc1cccc(C)c1NC(=O)CN(CC(=O)O)CC(=O)O	inactive	inactive	inactive	inactive
Cc1cccn2c(=O)c(-c3nnn[nH]3)cnc12	inactive	inactive	inactive	inactive
CCN(CC)CC#CCOC(=O)C(O)(c1ccccc1)C1CCCCC1 (stereo unspecified)	inactive	inactive	inactive	inactive
O=P(O)(O)C(O)(Cn1ccnc1)P(=O)(O)O	inactive	inactive	inactive	inactive
NS(=O)(=O)c1cc2c(cc1C(F)(F)F)NC(Cc1ccccc1)NS2(=O)=O (stereo unspecified)	inactive	inactive	inactive	inactive
C[N+]1(C)CCCC(OC(=O)C(O)(c2ccccc2)c2ccccc2)C1 (stereo unspecified)	inactive	inactive	inactive	inactive
COC(=O)CCCCC(CCSS/C(CCO)=C(\C)N(C=O)Cc1cnc(C)nc1N)SC(C)=O (stereo unspecified)	inactive	inactive	inactive	inactive
Cc1ccc(C(C)C)cc2c(C)ccc1-2	inactive	inactive	inactive	inactive
CCCC(=O)Nc1ccc(O)c(C(C)=O)c1	inactive	inactive	inactive	inactive
CCCCCCCCCCCCCCCCN	inactive	inactive	inactive	inactive
CC(=O)NCc1c(I)c(NC(C)=O)c(I)c(C(=O)O)c1I	inactive	inactive	inactive	inactive
COc1ccccc1OCC1CNC(=O)O1 (stereo unspecified)	inactive	inactive	inactive	inactive
C[C@H]1C[C@@H]2[C@H]([C@@H](O)C[C@@]3(C)[C@H]2CC[C@]3(O)C(=O)CO)[C@@]2(C)C=CC(=O)C=C12	inactive	inactive	inactive	inactive
Nc1ccc(S(=O)(=O)NC(=O)c2ccccc2)cc1	inactive	inactive	inactive	inactive
Cc1cc(CC(=O)O)c(C)n1-c1ccc(Cl)cc1	inactive	inactive	inactive	inactive
Cc1cc(C)nc(NS(=O)(=O)c2ccc(N)cc2)n1	inactive	inactive	inactive	inactive
CN1CCN(N)CC1	inactive	inactive	inactive	inactive
Cc1onc(-c2ccccc2)c1-c1ccc(S(N)(=O)=O)cc1	inactive	inactive	inactive	inactive
COC(=O)c1ccc(NC(C)=O)cc1OC	inactive	inactive	inactive	inactive
CC(C)C[C@H](NC(=O)CNC(=O)[C@H](Cc1ccc(O)cc1)NC(=O)[C@H](CO)NC(=O)[C@H](Cc1c[nH]c2ccccc12)NC(=O)[C@H](Cc1cnc[nH]1)NC(=O)[C@@H]1CCC(=O)N1)C(=O)N[C@@H](CCCN=C(N)N)C(=O)N1CCC[C@H]1C(=O)NCC(N)=O (stereo in doubt)	inactive	inactive	inactive	inactive

Compound	Potency [1]	Potency [2]	Potency [3]	Potency [4]
NS(=O)(=O)c1cc2c(cc1Cl)NC(C(Cl)Cl)NS2(=O)=O (stereo unspecified)	inactive	inactive	inactive	inactive
CC(=O)N/N=C/c1ccc([N+](=O)[O-])o1	inactive	inactive	inactive	inactive
CC(=O)[C@H]1CC[C@H]2[C@@H]3C=CC4=CC(=O)CC[C@@]4(C)[C@@H]3CC[C@]12C	inactive	inactive	inactive	inactive
CN1C(C(=O)Nc2ccccn2)=C(O)c2sccc2S1(=O)=O	inactive	inactive	inactive	inactive
Cc1cccc(C)c1NC(=O)CN1CCCCCC1	inactive	inactive	inactive	inactive
c1ccc2sc(SSc3nc4ccccc4s3)nc2c1	inactive	inactive	inactive	inactive
CCN1CCC[C@H]1CNC(=O)c1cc(S(N)(=O)=O)ccc1OC	inactive	inactive	inactive	inactive
CCN(CC)C(=O)/C(C#N)=C/c1cc(O)c(O)c([N+](=O)[O-])c1	inactive	inactive	inactive	inactive
CNCC(O)c1ccc(O)c(O)c1 (stereo unspecified)	inactive	inactive	inactive	inactive
Nc1ccc(C(=O)O)cc1	inactive	inactive	inactive	inactive
CCCCCCCCCCCCCCCC(=O)NCCO	inactive	inactive	inactive	inactive
CCn1cc(C(=O)O)c(=O)c2cnc(N3CCNCC3)nc21	inactive	inactive	inactive	inactive
CCCCC(=O)OCC(=O)[C@H]1[C@H](C)C[C@H]2[C@@H]3C[C@H](F)C4=CC(=O)C=C[C@]4(C)[C@@]3(F)[C@@H](O)C[C@@]21C	inactive	inactive	inactive	inactive
CCCCCCCC(=O)[O-].CCCCCCCC(=O)[O-].[Zn+2]	inactive	inactive	inactive	inactive
CO[C@@]1(NC(=O)Cc2cccs2)C(=O)N2C(C(=O)O)=C(COC(N)=O)CS[C@@H]21	inactive	inactive	inactive	inactive
Cn1cc(S(C)=O)c(=O)c2ccc(F)cc21 (stereo unspecified)	inactive	inactive	inactive	inactive
CCC(C(=O)OCCN(CC)CC)c1ccccc1 (stereo unspecified)	inactive	inactive	inactive	inactive
CC(=O)Oc1cc(C(C)C)c(OCCN(C)C)cc1C	inactive	inactive	inactive	inactive
NS(=O)(=O)c1cc(C(=O)O)cc(N2CCCC2)c1Oc1ccccc1	inactive	inactive	inactive	inactive
Nc1ncn([C@H]2C[C@H](O)[C@@H](CO)O2)c(=O)n1	inactive			inactive
COc1cccc2c1C(=O)c1c(O)c3c(c(O)c1C2=O)C[C@@](O)(C(=O)CO)C[C@@H]3O[C@H]1C[C@H](N)[C@@H](O)[C@H](C)O1		1.09 µM (active)	1.09 µM (active)	1.37 µM (active)
CCCc1ccc(OCC(=O)N2CCN(C(=O)COc3ccc(CCC)cc3OC)CC2)c(OC)c1			inactive	inactive

Compound	Potency [1]	Potency [2]	Potency [3]	Potency [4]
C=CC[C@@H]1C=C(C)C[C@H](C)C[C@H](OC)[C@H]2O[C@@](O)(C(=O)C(=O)N3CCCC[C@H]3C(=O)O[C@H](C(C)=C[C@@H]3CC[C@H](O)[C@H](OC)C3)[C@@H](C)[C@@H](O)CC1=O)[C@@H](C)C[C@@H]2OC	inactive			30.6 µM (active)
O=C(NCC1CCCCN1)c1cc(OCC(F)(F)F)ccc1OCC(F)(F)F (stereo unspecified)	inactive			inactive
O=C(N/N=C/c1ccc([N+](=O)[O-])o1)c1ccc(O)cc1			25.1 µM (active)	
CC(=O)Oc1ccc(C)cc1	inactive	inactive	inactive	inactive
CC(=O)N1CCN(c2ccc(OC[C@H]3CO[C@](Cn4ccnc4)(c4ccc(Cl)cc4Cl)O3)cc2)CC1		inactive	inactive	inactive
CO[C@H]1C[C@@H]2CC[C@@H](C)[C@@](O)(O2)C(=O)C(=O)N2CCCC[C@@H]2C(=O)O[C@H]([C@H](C)C[C@@H]2CC[C@H](OCCO)[C@H](OC)C2)CC(=O)[C@H](C)C=C(C)[C@@H](O)[C@@H](OC)C(=O)[C@H](C)C[C@H](C)C=CC=CC=C1C		0.0086 µM (active)	0.0769 µM (active)	0.544 µM (active)
CCCCOC(=O)c1ccc(N)cc1	inactive		inactive	inactive
COc1cc([C@@H]2c3cc4c(cc3[C@@H](O[C@@H]3O[C@@H]5CO[C@@H](c6cccs6)O[C@@H]5[C@H](O)[C@@H]3O)[C@H]3COC(=O)[C@H]23)OCO4)cc(OC)c1O		1.22 µM (active)	1.72 µM (active)	
CNC(=O)c1ccccc1Sc1ccc2c(/C=C/c3ccccn3)n[nH]c2c1	inactive		inactive	inactive
COCC(=O)Nc1c(I)c(C(=O)NCC(O)CO)c(I)c(C(=O)N(C)CC(O)CO)c1I (stereo unspecified)	inactive		inactive	inactive
CC(C=CC1=C(C)CCCC1(C)C)=CC=CC(C)=CC(=O)O	inactive		0.544 µM (active)	inactive
CCCC(=O)O[C@]1(C(=O)CO)CC[C@H]2[C@@H]3CCC4=CC(=O)CC[C@]4(C)[C@H]3[C@@H](O)C[C@@]21C	inactive	inactive		inactive
CNCCCCOc1ccccc1Cc1ccccc1			inactive	inactive
Cc1c(N)nc([C@H](CC(N)=O)NC[C@H](N)C(N)=O)nc1C(=O)N[C@H](C(=O)N[C@H](C)[C@@H](O)[C@H](C)C(=O)N[C@H](C(=O)NCCc1nc(-c2nc(C(=O)NCCCCN=C(N)N)cs2)cs1)[C@@H](C)O)[C@@H](O[C@@H]1O[C@@H](CO)[C@@H](O)[C@H](O)[C@@H]1O[C@H]1O[C@H](CO)[C@@H](O)[C@H](OC(N)=O)[C@@H]1O)c1cnc[nH]1	inactive	inactive		inactive
CCCCCCNC(=O)n1cc(F)c(=O)[nH]c1=O	inactive	43.2 µM (active)		inactive
CCOC(=O)c1ccc(N)cc1	inactive			inactive
CCOC(=O)[C@H](CCc1ccccc1)N[C@@H](C)C(=O)N1CCC[C@H]1C(=O)O	inactive	inactive	inactive	inactive
CCN(CC)CC(=O)Oc1ccc(NC(C)=O)cc1	inactive	inactive	inactive	inactive
Cc1cccc(C)c1OCC(=O)N[C@@H](Cc1ccccc1)[C@@H](O)C[C@H](Cc1ccccc1)NC(=O)[C@H](C(C)C)N1CCCNC1=O	inactive			38.5 µM (active)
CC(C)Cc1ccc(C(C)C(=O)O)cc1 (stereo unspecified)	inactive	inactive		inactive
